From ChEMBL document CHEMBL1201862, “PubChem BioAssay data set” (2004)
Only a part of the results of these assays is listed, not drawn at random.

Biological target: Acyl-homoserine lactone acylase PvdQ (Pseudomonas aeruginosa (strain LESB58)) (UniProt Q9I194)
Assay: P. aeruginosa growth delay under iron chelation, dose response, absorbance, plate reader, cherry-picks (AID 602389); call rule not given here
Assay type: functional

AbsAC35, active:
C=CCOC(=O)c1ccc(-n2cnc(C)n2)nc1 89.1 µM
N#Cc1cc(-c2ccccc2)cnc1Cl 74.1 µM
COc1ccc(C2=C(C=O)Cc3ccccc3O2)cc1 210 µM
C#CCSc1ncc(-c2ccccc2)cn1 214 µM
N#CN(Cc1ccccc1)Cc1ccccc1 477 µM
